# Measurements: PubChem BioAssay (Tox21)
# Results filed as inconclusive are left out. A call without a number means that no potency is given here. Unmarked numbers belong to inactive results. The source made the active and inactive calls. Unless noted, calls follow the shape of the dose curve; as a rule, active = well fitted curve in the direction sought with a large enough effect in the repeat runs; inconclusive = weak or mixed curves; inactive = no such curve, though single readings can be large; an effect the other way counts as inactive or inconclusive.
# Columns and labels:
# [1] = qHTS assay to identify small molecule antagonists of the thyroid receptor (TR) signaling pathway - cell viability counter screen (AID 743064); also: nearly all actives have a fitted effect of over 50% in size; also: potency is read from the fitted curve at half-maximal effect
# How it was run: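 In rat pituitary GH3.TRE-Luc reporter cells co-exposed to compound and 1 nM T3 for 23.5 h, cytotoxicity was assessed with CellTiter-Fluor in the same wells, read by fluorescence.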
# [2] = qHTS assay to identify small molecule antagonists of the thyroid receptor (TR) signaling pathway (AID 743065); also: nearly all actives have a fitted effect of over 55% in size; also: potency is read from the fitted curve at half-maximal effect
# How it was run: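 GH3.TRE-Luc rat pituitary cells (two TREs driving luciferase) were dosed with compound, then stimulated with 1 nM T3 (final) for 23.5 h at 37 C. ONE-Glo luminescence was the read-out, with CellTiter-Fluor fluorescence as the cytotoxicity counter-screen.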
# [3] = qHTS assay to identify small molecule antagonists of the estrogen receptor alpha (ER-alpha) signaling pathway - cell viability counter screen (AID 743074; calls by dose curve;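 also: HEK293 cells carrying ER-alpha-UAS-bla reporter stimulated with 17beta-estradiol; nearly all actives have a fitted effect of over 45% in size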; also: potency is read from the fitted curve at half-maximal effect)
# [4] = target: Estrogen receptor (Homo sapiens) (UniProt P03372); experiment: qHTS assay to identify small molecule agonists of the estrogen receptor alpha (ER-alpha) signaling pathway (AID 743075; calls by dose curve;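 also: HEK293 GripTite cells with ER-alpha and UAS-driven beta-lactamase reporter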; also: potency is read from the fitted curve at half-maximal effect)
# Estrogen receptor (Homo sapiens), sequence (P03372 whole entry, looked up): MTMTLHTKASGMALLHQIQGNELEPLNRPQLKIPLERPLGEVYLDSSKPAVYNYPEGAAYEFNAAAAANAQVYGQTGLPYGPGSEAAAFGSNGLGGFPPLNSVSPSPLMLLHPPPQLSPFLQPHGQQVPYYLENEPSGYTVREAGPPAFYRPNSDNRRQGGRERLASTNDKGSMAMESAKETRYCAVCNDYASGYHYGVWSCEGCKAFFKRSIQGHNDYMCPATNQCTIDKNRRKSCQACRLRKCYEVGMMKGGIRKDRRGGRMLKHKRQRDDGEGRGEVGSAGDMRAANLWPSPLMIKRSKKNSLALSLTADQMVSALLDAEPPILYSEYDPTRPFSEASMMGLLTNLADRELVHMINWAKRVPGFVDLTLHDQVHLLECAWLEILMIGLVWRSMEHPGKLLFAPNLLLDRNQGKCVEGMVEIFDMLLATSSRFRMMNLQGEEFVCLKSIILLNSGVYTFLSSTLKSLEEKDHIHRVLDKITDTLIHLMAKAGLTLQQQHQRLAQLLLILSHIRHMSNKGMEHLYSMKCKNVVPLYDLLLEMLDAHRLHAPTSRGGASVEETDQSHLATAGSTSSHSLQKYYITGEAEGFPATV
# [5] = target: Estrogen receptor (Homo sapiens) (UniProt P03372); experiment: qHTS assay to identify small molecule agonists of the estrogen receptor alpha (ER-alpha) signaling pathway using the BG1 cell line (AID 743079); conditions: BG1Luc4E2 cells, ERE-luciferase agonist, 22 h; activation: at 70.3 µM (top of the series); also: nearly all actives have a fitted effect of over 20% in size
# [6] = qHTS assay to identify small molecule antagonists of the estrogen receptor alpha (ER-alpha) signaling pathway using the BG1 cell line - cell viability counter screen (AID 743081);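 also: compound given together with 17beta-estradiol as the ER stimulus; nearly all actives have a fitted effect of over 45% in size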; also: potency is read from the fitted curve at half-maximal effect
# [7] = qHTS assay to identify aromatase inhibitors - cell viability counter screen (AID 743084);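 also: cells stimulated with testosterone during compound exposure; nearly all actives have a fitted effect of over 55% in size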; also: potency is read from the fitted curve at half-maximal effect
# [8] = target: Peroxisome proliferator-activated receptor gamma (Homo sapiens) (UniProt P37231); experiment: qHTS assay to identify small molecule agonists of the peroxisome proliferator-activated receptor gamma (PPARg) signaling pathway (AID 743094; active = well fitted activation curve with a large enough effect in the signal ratio in the repeat runs, not every such curve was filed as active; the % refers to the signal ratio)
# Peroxisome proliferator-activated receptor gamma (Homo sapiens), sequence (P37231 whole entry, looked up): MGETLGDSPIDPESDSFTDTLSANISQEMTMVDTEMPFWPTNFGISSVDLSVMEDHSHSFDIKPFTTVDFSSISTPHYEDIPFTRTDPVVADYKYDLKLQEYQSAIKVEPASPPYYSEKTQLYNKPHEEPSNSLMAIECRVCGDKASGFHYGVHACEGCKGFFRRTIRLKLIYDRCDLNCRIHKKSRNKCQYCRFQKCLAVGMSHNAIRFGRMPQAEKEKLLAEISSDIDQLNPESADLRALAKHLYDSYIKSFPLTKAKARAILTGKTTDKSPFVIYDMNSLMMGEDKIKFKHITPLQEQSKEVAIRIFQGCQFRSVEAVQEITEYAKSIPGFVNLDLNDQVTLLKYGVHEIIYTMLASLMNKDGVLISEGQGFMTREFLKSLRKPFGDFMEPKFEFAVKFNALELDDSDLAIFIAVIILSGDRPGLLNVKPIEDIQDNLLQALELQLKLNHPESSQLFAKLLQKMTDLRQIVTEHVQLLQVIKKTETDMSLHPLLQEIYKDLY
# How it was run: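 Beta-lactamase FRET fluorescence was the read-out after a 1 h room-temperature substrate step, following 17 h compound treatment at 37C of HEK293H cells expressing a UAS-driven bla reporter responsive to PPARg.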
# [9] = tested on: thyroid hormone receptor (rat, GH3 cells); experiment: qHTS assay to identify small molecule agonists of the thyroid receptor (TR) signaling pathway (AID 743066; calls by dose curve)
# Aromatase (Homo sapiens) = Aromatase (Homo sapiens) (UniProt P11511); experiment: qHTS assay to identify aromatase inhibitors (AID 743083); also: nearly all actives have a fitted effect of over 55% in size; also: potency is read from the fitted curve at half-maximal effect
# Aromatase (Homo sapiens), sequence (P11511 whole entry, looked up): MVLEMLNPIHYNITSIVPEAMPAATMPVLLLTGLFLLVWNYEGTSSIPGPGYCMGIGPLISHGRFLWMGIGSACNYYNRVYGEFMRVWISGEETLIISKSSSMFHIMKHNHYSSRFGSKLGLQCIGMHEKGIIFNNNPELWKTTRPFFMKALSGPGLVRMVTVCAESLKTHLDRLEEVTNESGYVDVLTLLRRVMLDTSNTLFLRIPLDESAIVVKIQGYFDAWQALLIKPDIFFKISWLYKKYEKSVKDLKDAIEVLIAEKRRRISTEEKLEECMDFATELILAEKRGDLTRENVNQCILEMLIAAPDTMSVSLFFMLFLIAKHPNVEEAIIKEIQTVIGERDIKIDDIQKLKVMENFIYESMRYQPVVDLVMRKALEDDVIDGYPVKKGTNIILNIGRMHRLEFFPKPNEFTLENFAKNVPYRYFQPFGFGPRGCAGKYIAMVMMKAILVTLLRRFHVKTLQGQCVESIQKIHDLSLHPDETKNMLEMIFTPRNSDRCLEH
# [10] = target: Aryl hydrocarbon receptor (Homo sapiens) (UniProt P35869); experiment: qHTS assay to identify small molecule that activate the aryl hydrocarbon receptor (AhR) signaling pathway (AID 743085); also: nearly all actives have a fitted effect of over 15% in size; also: potency is read from the fitted curve at half-maximal effect;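 as to activation: HG2L7.5c1 human HepG2 liver cells with stably integrated DRE-driven firefly reporter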
# Aryl hydrocarbon receptor (Homo sapiens), sequence (P35869 whole entry, looked up): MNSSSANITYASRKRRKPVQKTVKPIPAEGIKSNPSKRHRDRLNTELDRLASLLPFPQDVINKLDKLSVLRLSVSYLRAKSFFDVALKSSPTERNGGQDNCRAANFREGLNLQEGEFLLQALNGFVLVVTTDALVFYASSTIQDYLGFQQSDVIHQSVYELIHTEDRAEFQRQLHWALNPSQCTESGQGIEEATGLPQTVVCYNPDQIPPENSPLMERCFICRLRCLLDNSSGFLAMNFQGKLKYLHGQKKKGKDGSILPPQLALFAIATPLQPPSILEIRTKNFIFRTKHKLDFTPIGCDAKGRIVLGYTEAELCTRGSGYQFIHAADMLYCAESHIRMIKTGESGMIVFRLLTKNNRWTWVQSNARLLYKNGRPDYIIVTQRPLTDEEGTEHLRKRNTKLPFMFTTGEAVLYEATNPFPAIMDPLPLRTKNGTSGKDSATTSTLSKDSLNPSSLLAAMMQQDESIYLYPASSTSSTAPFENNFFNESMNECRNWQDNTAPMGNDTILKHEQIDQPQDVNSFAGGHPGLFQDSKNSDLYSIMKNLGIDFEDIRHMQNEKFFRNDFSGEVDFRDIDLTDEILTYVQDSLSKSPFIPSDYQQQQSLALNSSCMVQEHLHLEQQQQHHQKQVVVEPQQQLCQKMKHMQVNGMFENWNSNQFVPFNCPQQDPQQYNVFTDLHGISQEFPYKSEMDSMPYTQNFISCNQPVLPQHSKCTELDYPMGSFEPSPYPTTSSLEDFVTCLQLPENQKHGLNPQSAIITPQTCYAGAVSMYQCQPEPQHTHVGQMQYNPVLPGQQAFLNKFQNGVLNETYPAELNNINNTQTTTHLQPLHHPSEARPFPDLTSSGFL
# How it was run: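 AhR agonist activity is inferred from enhanced light output of a DRE-controlled firefly luciferase reporter in HepG2 cells, measured with ONE-Glo following 24 h treatment at 37C.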
# [11] = qHTS assay to identify small molecule that activate the aryl hydrocarbon receptor (AhR) signaling pathway - cell viability counter screen (AID 743086); also: nearly all actives have a fitted effect of over 45% in size; also: potency is read from the fitted curve at half-maximal effect
# How it was run: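 HepG2-AhR-luc (HG2L7.5c1) cells, 4000/well, treated 24 h at 37 C with compound; viability measured as CellTiter-Fluor fluorescence after 30 min in the same wells as the luciferase read.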
# [12] = qHTS assay to identify small molecule antagonists of the estrogen receptor alpha (ER-alpha) signaling pathway using the BG1 cell line (AID 743080; calls by dose curve;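 also: BG1 cells stimulated with 17beta-estradiol alongside compound; nearly all actives have a fitted effect of over 25% in size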; also: potency is read from the fitted curve at half-maximal effect)
# How it was run: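 After 5 days in phenol-red-free 10% charcoal-stripped FBS medium, BG1-Luc-4E2 cells were seeded, left 24 h at 37 C, co-treated with compounds and 17beta-estradiol for 21.5 h, then assayed for viability and luciferase.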
# [13] = target: Nuclear receptor subfamily 1 group I member 2 (Rattus norvegicus) (UniProt Q9R1A7); experiment: Rat pregnane X receptor (rPXR) activation by small molecules, qHTS assay (AID 1346983); conditions: rPXR luciferase reporter cells, One-Glo luminescence, 24 h; max activation: stronger effect = higher value; also: nearly all actives have a fitted effect of over 20% in size
# Nuclear receptor subfamily 1 group I member 2 (Rattus norvegicus), sequence (Q9R1A7 whole entry, looked up): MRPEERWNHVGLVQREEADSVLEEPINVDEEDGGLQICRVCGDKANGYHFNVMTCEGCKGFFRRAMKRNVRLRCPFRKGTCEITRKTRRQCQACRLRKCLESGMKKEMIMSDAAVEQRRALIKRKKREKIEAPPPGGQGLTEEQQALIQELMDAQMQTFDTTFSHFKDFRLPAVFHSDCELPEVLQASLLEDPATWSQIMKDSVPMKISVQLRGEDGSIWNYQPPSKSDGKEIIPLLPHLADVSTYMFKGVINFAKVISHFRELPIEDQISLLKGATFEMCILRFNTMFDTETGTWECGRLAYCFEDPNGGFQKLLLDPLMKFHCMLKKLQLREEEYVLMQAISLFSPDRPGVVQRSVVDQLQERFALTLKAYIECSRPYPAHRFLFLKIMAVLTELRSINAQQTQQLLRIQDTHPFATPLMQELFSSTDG
# How it was run: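 Cell-based rPXR activation assay: rPXR cells, 2,000 per well, rested 5hr at 37 C, then exposed to compounds in DMSO for 24 hr at 37 C. Luciferase activity read by One-Glo luminescence after 30 min at room temperature.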
# [14] = target: Nuclear receptor subfamily 1 group I member 2 (Homo sapiens) (UniProt O75469); experiment: CYP3A4 induction through human pregnane X receptor (PXR) by small molecules, qHTS assay (AID 1346984); also: nearly all actives have a fitted effect of over 40% in size; also: potency is read from the fitted curve at half-maximal effect
# How it was run: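 Luminescence readout: luciferase signal after One-Glo (30 min, room temperature), following 3 h at 37C with 3uM final Luciferin-IPA P450 substrate. Cells were DPX-2 (HepG2, PXR/CYP3A4-luc co-transfected) dosed for 24 h.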
# [15] = target: Estrogen receptor (Homo sapiens) (UniProt P03372); experiment: qHTS assay to identify small molecule antagonists of the estrogen receptor alpha (ER-alpha) signaling pathway (AID 743069; active = well fitted curve in the direction sought with a large enough effect in the signal ratio in the repeat runs, not every such curve was filed as active; the % refers to the signal ratio)
# How it was run: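 Reporter cells (ER-alpha-bla, HEK293 background) are conditioned overnight in stripped-serum medium (2% charcoal-stripped FBS). Compound and 17beta-estradiol exposure runs 18 hr at 37C, 5% CO2.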
# [16] = target: Nuclear receptor subfamily 1 group I member 2 (Homo sapiens) (UniProt O75469); experiment: Human pregnane X receptor (PXR) activation by small molecules, qHTS assay (AID 1346985); also: nearly all actives have a fitted effect of over 40% in size; also: potency is read from the fitted curve at half-maximal effect
# How it was run: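 DPX-2 cells (HepG2 co-transfected with a PXR response element and a CYP3A4-promoter luciferase construct) were seeded at 2,000 per well, rested 5 hr at 37C, then exposed to DMSO-dissolved compounds for 24 hr. Activation was read as luciferase luminescence.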
Compound,Potency [1],Potency [2],Potency [3],Potency [4],Potency [5],Potency [6],Potency [7],Potency [8],Potency [9],Potency (Aromatase (Homo sapiens)),Potency [10],Potency [11],Potency [12],max activation [13] [%],Potency [14],Potency [15],Potency [16]
CC(CN1c2ccccc2Sc2ccc(S(=O)(=O)N(C)C)cc21)N(C)C (centres undefined),11.9 µM (active),13.3 µM (active),inactive,inactive,inactive,inactive,inactive,inactive,,,,,,,,,
C/C=C(/CC[C@@H](C)[C@H]1CC[C@H]2C3=CC[C@H]4[C@H](C)[C@@H](O)CC[C@]4(C)[C@H]3CC[C@]12C)C(C)C,inactive,,inactive,,,inactive,inactive,inactive,inactive,inactive,inactive,inactive,,,,,
CCc1ccc2c(c1)N(CC(C)CN(C)C)c1ccccc1S2 (centres undefined),11.9 µM (active),11.9 µM (active),inactive,inactive,inactive,inactive,,,,,inactive,,inactive,1.61,12.6 µM (active),,
O=C(CCCN1CCC(C(=O)c2ccc(F)cc2)CC1)c1ccc(F)cc1,,,inactive,inactive,inactive,inactive,inactive,inactive,inactive,inactive,inactive,inactive,inactive,4,,inactive,15.8 µM (active)
CN1CCN(CCC=C2c3ccccc3Sc3ccc(S(=O)(=O)N(C)C)cc32)CC1,,8.41 µM (active),,inactive,inactive,,29.8 µM (active),,,,inactive,,inactive,,,inactive,
CC(C)(C)C1(O)CCN2CC3c4ccccc4CCc4cccc(c43)C2C1 (centres undefined),,23.7 µM (active),inactive,inactive,,inactive,,inactive,inactive,29.8 µM (active),inactive,,,,,,14.1 µM (active)
O=C(CCCN1CCC(n2c(=S)[nH]c3ccccc32)CC1)c1ccc(F)cc1,,26.6 µM (active),inactive,inactive,,,inactive,,,,11.9 µM (active),,,,,,
CCOC(=O)Nc1ccc2c(c1)N(C(=O)CN(C)C)c1ccccc1CC2,48.6 µM (active),48.6 µM (active),inactive,,,,,,inactive,,,,,,,,
CC(CC(c1ccccc1)c1ccccc1)NC(C)(C)C (centres undefined),,21.1 µM (active),,inactive,inactive,,inactive,inactive,inactive,inactive,inactive,inactive,inactive,,,,
CCOc1ccc(N=C(C)Nc2ccc(OCC)cc2)cc1,inactive,inactive,,inactive,inactive,,inactive,,inactive,inactive,inactive,inactive,inactive,,,inactive,
O=C(OCCO)c1ccccc1O,inactive,inactive,inactive,inactive,inactive,inactive,inactive,inactive,inactive,inactive,inactive,inactive,inactive,,,inactive,
CN1CCCC(CN2c3ccccc3Sc3ccccc32)C1 (centres undefined),,11.9 µM (active),inactive,inactive,inactive,inactive,inactive,inactive,,,inactive,,inactive,-5.65,25.1 µM (active),,
CCCCC(=O)OCC(=O)[C@]1(O)Cc2c(O)c3c(c(O)c2[C@@H](O[C@H]2C[C@H](NC(=O)C(F)(F)F)[C@H](O)[C@H](C)O2)C1)C(=O)c1c(OC)cccc1C3=O,9.44 µM (active),5.96 µM (active),inactive,,,23.7 µM (active),,,,inactive,inactive,,,,inactive,,inactive
CCC(=O)OCC(=O)[C@@]1(OC(=O)CC)[C@@H](C)C[C@H]2[C@@H]3CCC4=CC(=O)C=C[C@]4(C)[C@@]3(F)[C@@H](O)C[C@@]21C,,,inactive,23.9 µM [fluorescent] (active),,,inactive,inactive,,3.76 µM (active),inactive,inactive,,,,,
Cc1cc(/C=C/c2ccc3cc(N(C)C)ccc3[n+]2C)c(C)n1-c1ccccc1,6.39 µM (active),4.03 µM (active),,,,11.4 µM (active),8.04 µM (active),,,7.17 µM (active),,,,-14,,,inactive
C=C1C(=C/C=C2\CCC[C@]3(C)[C@@H]([C@H](C)CCCC(C)(C)O)CC[C@@H]23)C[C@@H](O)C[C@@H]1O,23.7 µM (active),13.3 µM (active),23.9 µM (active),inactive,,2.37 µM (active),inactive,,,inactive,10.6 µM (active),inactive,29.8 µM (active),0.618,inactive,,
CNC(C)CCC=C(C)C (centres undefined),,,,,,inactive,inactive,inactive,inactive,inactive,,inactive,,2.06,inactive,,inactive
O=C(O)c1c(Cl)c(Cl)c(Cl)c(Cl)c1-c1c2cc(I)c(=O)c(I)c-2oc2c(I)c(O)c(I)cc12,23.7 µM (active),23.7 µM (active),,inactive,,23.7 µM (active),23.7 µM (active),inactive,inactive,inactive,6.68 µM (active),23.7 µM (active),inactive,-7.42,,,inactive
COc1ccc(CNCC(O)COc2ccc3[nH]c(=O)ccc3c2)cc1OC (centres undefined),inactive,inactive,inactive,,,inactive,inactive,inactive,inactive,inactive,inactive,,,,,,
CN1CCN(C2=Nc3ccccc3Cc3ccccc32)CC1,13.3 µM (active),23.7 µM (active),inactive,inactive,inactive,inactive,inactive,inactive,inactive,inactive,inactive,inactive,inactive,,,inactive,
C=C[C@]1(C)C[C@@H](OC(=O)CSCCN(CC)CC)[C@]2(C)[C@H](C)CC[C@]3(CCC(=O)[C@H]32)[C@@H](C)[C@@H]1O,10.6 µM (active),23.7 µM (active),inactive,inactive,inactive,10.6 µM (active),,inactive,inactive,inactive,inactive,,inactive,,inactive,inactive,15.8 µM (active)
CN(C)CCOc1ccccc1Cc1ccccc1 (tested in a mixture with another compound),,,inactive,,,inactive,,,inactive,inactive,inactive,inactive,,,,,
O=C(O[C@H]1CN2CCC1CC2)N1CCc2ccccc2[C@@H]1c1ccccc1,23.7 µM (active),23.7 µM (active),inactive,,,inactive,inactive,,,inactive,inactive,inactive,,,,,
CCCCCCCN(CC)CCCC(O)c1ccc(NS(C)(=O)=O)cc1 (centres undefined),23.7 µM (active),21.1 µM (active),inactive,,,,inactive,,inactive,,inactive,inactive,,,,,
N=C(N)c1ccc(OCCCOc2ccc(C(=N)N)cc2Br)c(Br)c1,,,,,,,,,inactive,,,,,,,,
CCCCCCCCCCCCCCCC(=O)O[C@@H]1CC(C)=C(/C=C/C(C)=C/C=C/C(C)=C/C=C/C=C(C)/C=C/C=C(C)/C=C/C2=C(C)C[C@@H](OC(=O)CCCCCCCCCCCCCCC)CC2(C)C)C(C)(C)C1,,,inactive,inactive,inactive,inactive,inactive,inactive,inactive,inactive,inactive,inactive,inactive,,,,
CC(=O)c1ccc2c(c1)N(CCCN1CCN(CCO)CC1)c1ccccc1S2,13.3 µM (active),13.3 µM (active),inactive,,,,,,,,,,inactive,-12.2,,,inactive
